CYP2C19 inhib: inhibitors of human CYP2C19; P33261; CYP2C19 Supersomes, luciferin-H EGE luminescence, 30 min; inhibition, % at 5 µM; 21% of 96,000 active;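 active = CYP2C19 inhibition above a set limit at 5 µM in the primary screen, cut at about 50% in these data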;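 also: plate controls were negative control wells for no effect and 2.5 mM tranylcypromine positive control for full effect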
CYP2C9 inhib: human CYP2C9 inhibition | CYP2C9 Supersomes, luciferin-H conversion, luminescence | 20% of 96,000 active | inhibition, % at 5 µM;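 active = blocking of liver enzyme CYP2C9 beyond about 50% at 5 µM, limit read from the data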
Target sequence (P11712 whole entry, looked up): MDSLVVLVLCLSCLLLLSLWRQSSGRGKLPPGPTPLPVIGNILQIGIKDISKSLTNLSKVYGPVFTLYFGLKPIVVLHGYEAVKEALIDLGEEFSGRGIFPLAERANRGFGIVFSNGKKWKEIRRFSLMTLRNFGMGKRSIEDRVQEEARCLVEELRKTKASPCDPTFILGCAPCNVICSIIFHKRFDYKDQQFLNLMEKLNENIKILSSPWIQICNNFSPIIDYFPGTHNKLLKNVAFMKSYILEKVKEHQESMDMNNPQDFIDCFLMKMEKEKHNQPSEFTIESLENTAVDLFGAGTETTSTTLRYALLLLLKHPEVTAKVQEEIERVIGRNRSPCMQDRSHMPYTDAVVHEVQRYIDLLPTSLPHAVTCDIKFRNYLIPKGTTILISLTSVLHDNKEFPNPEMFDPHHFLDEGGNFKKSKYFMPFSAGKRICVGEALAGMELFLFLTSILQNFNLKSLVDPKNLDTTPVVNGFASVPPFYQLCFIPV
CYP2C9 activ: CYP2C9 (human) activation | activation factor at 5 µM | P11712 | recombinant CYP2C9, luciferin-H conversion, luminescence; active compounds read high; factor 1 = untreated enzyme, 0 = blocked | 1.4% of 96,000 active;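 active = activation factor of 2 or more for CYP2C9 at a 5 µM dose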;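 also: 0 = sulfaphenazole-blocked wells and 1 = vehicle-only wells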
CYP2C19 activ: increases human CYP2C19 enzyme activity. 96,000 tested, under 10 active. activation factor at 5 µM. P33261. recombinant CYP2C19, luciferin-H EGE luminescence; active compounds read high; 0 = fully inhibited enzyme, 1 = untreated enzyme;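 active = activation factor of at least 2 at 5 µM in the primary screen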;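 also: 0 = wells with 2.5 mM tranylcypromine and 1 = vehicle-only wells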
E-sel TNF inh: blocks E-selectin expression induced by TNF alpha; inhibition, % at 2 µM; AID 1246; 0.71% of 120,000 active; HUVEC TNFa-induced E-selectin immunofluorescence, high content;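 active = inhibition above the batch mean plus 3 SD, and confirmed as a hit on visual image review, cut at about 43% in these data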;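 also: 0% = TNF-stimulated DMSO wells and 100% = unstimulated control wells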
F-actin modifier: alters cytoskeleton assembly in HUVEC cells; HUVEC TNFa F-actin phalloidin imaging, high content; AID 836; inhibition, % at 2 µM; 0.18% of 91,000 active;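 active = inhibition above the batch mean plus 3 SD and confirmed as a hit by visual image inspection, cut at about 30% in these data, passing the limit was not always enough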
An asterisk follows results filed as active; x = no result shown. Only some compounds are listed: those with a hit (about 22% of all), similar ones and a draw of the others.

SMILES	CYP2C19 inhib	CYP2C9 inhib	CYP2C9 activ	CYP2C19 activ	E-sel TNF inh	F-actin modifier
CCOC(=O)CSc1nc2c(cnn2-c2ccc(C)cc2)c(=O)[nH]1	-6.5	1.2	1	1.1	x	-38.3
CCC(OC(=O)c1cc2sccc2n1C)C(=O)NCc1ccco1 (stereo not given)	53.9*	71.9*	0.3	0.5	18.4	-13.1
CCC(COC(=O)Nc1cccc(C)c1)NC(=O)OCC(C)C (stereo not given)	93.4*	55.1*	0.4	0.1	x	19.1
Cc1ccc(S(=O)(=O)N/N=C2/CC(c3ccccc3)Oc3ccccc32)cc1 (stereo not given)	31.1	79.5*	0.2	0.7	-18.2	-42.0
Cc1noc(C)c1C(=O)Nc1sc(C)c(-c2ccccc2)c1C#N	61.7*	76.1*	0.2	0.4	-2.1	12.7
CC1(C)C(=O)C2(C(=O)NCc3ccccc3)CCC1C2 (stereo not given)	69.8*	8.1	0.9	0.3	-9.4	-12.9
COc1ccc(S(=O)(=O)Nc2c(C(=O)O)[nH]c3ccccc23)c(OC)c1	5.7	60.6*	0.4	0.9	19.0	-8.3
O=C(C1CCCN(S(=O)(=O)c2cccc3nonc23)C1)N1CCN(c2ccccc2)CC1 (stereo not given)	60.4*	60.0*	0.4	0.4	12.1	x
CS(=O)(=O)N(CC(=O)N1CCN(c2ccccc2)CC1)c1cc(C(F)(F)F)ccc1Cl	26.5	-111.6	2.1*	0.7	2.0	11.0
CC(=O)N1CCc2cc(S(=O)(=O)CCC(=O)O)ccc21	0.4	8.5	0.9	1	-25.7	22.4
CC1=C(C#N)C(=O)N(C)C(C)(C)C1	-2.7	11.8	0.9	1	9.6	-5.5
Cc1ccc(-n2c(Cc3cccs3)nnc2SCC(N)=O)cc1	55.9*	-0.7	1	0.4	x	-6.0
CCC(CC)C1C(C#N)=C(N)Oc2n[nH]c(-c3ccccc3)c21 (stereo not given)	57.0*	-22.2	1.2	0.4	x	-4.2
O=C(Cc1ccccc1[N+](=O)[O-])NCc1ccccc1Cl	47.1	-139.0	2.4*	0.5	-6.7	-5.8
O=C(c1ccc(Br)s1)N1CCN(c2ncccn2)CC1	97.6*	80.4*	0.2	0	-17.8	11.7
Cn1cccc1CC(=O)N/N=C\c1c2ccccc2cc2ccccc12	51.6*	30.5	0.7	0.5	-73.4	-11.8
COc1ccc(C(=O)NNC(=O)c2cc3cccc(OC)c3oc2=O)cc1	x	x	x	x	-3.4	x
Cc1ccc(CSCC(Nc2ccc(C(=O)O)cc2[N+](=O)[O-])C(=O)O)cc1 (stereo not given)	-13.5	93.8*	0.1	1.1	2.7	-0.5
COc1ccnc(N=CNOCc2cccc(Cl)c2Cl)c1C#N	57.8*	8.3	0.9	0.4	15.8	10.7
Cc1noc2ncnc(N3CCN(c4ccc(F)cc4)CC3)c12	x	x	x	x	-28.3	x
CCCCn1c(CN2CCN(c3ccccc3)CC2)nc2c1c(=O)n(C)c(=O)n2C	6.9	8.5	0.9	0.9	x	-1.8
O=C(COc1ccc2ccccc2c1)NCCNC(=O)COc1ccc2ccccc2c1	37.8	32.6	0.7	0.6	-3.1	4.0
C/C(=N\NC(=O)c1ccc(CSc2nncn2C)cc1)c1ccc(C#N)cc1	x	x	x	x	9.9	x
Cc1ccc(NC(=O)c2cn(CCC#N)nc2-c2cccs2)c([N+](=O)[O-])c1	x	x	x	x	-13.2	x
Cc1cc(C(=O)N2CCN(S(C)(=O)=O)CC2)cs1	55.8*	1.6	1	0.4	x	x
SMILES	CYP2C19 inhib	CYP2C9 inhib	CYP2C9 activ	CYP2C19 activ	E-sel TNF inh	F-actin modifier
Cc1nc2ncnn2c(C)c1Cc1c(Cl)cccc1Cl	61.8*	29.8	0.7	0.4	x	-5.4
CN(CC(=O)NCc1ccccn1)S(=O)(=O)c1ccccc1	20.5	12.7	0.9	0.8	20.1	0.0
O=C1CNC(=O)/C1=C/c1ccccc1	x	x	x	x	3.6	x
COc1cccc(N(C(=O)c2ccco2)C(C(=O)NC2CCCC2)c2cccnc2)c1 (stereo not given)	66.7*	65.0*	0.3	0.3	-8.9	-7.7
Cc1cccc(CSc2nn3c(=O)c(C)nnc3s2)c1	x	x	x	x	-6.9	x
CCOC(=O)c1ccc(S(=O)(=O)N2CCN(CC(=O)NC(=O)NC(C)(C)C)CC2)cc1	-8.5	72.4*	0.3	1.1	4.4	14.6
Cc1ccc(CNC(=O)C23CN(Cc4ccccc4)CC2C(c2ccc([N+](=O)[O-])cc2)=NO3)o1 (stereo not given)	35.0	53.8*	0.5	0.7	-17.6	20.1
Cc1cc(C)n(-c2ccc(-n3ccnc3)nn2)n1	99.4*	40.0	0.6	0	x	-1.9
CCOC(=O)c1[nH]c(C)c(C(=O)NC2CCN(C(=O)OCC)CC2)c1C	-5.6	-5.7	1.1	1.1	x	2.6
Cc1cc2c3c(c1)C1(C(=O)N3C(C)(C)CC2C)C(C#N)=C(N)Oc2cc(O)ccc21 (stereo not given)	79.0*	89.7*	0.1	0.2	x	-0.6
c1cnc2ccc(C(c3nnnn3C3CCCC3)N3CCN(c4nc5ccccc5s4)CC3)cc2c1 (stereo not given)	69.8*	88.5*	0.1	0.3	-21.4	x
CCC(C)NC(=O)c1ccccc1NC(=O)CN1C(=O)c2ccccc2S1(=O)=O (stereo not given)	10.2	84.6*	0.2	0.9	-16.2	x
CCCc1nnc(NC(=O)NCCN2C(=O)C3C4C=CC(C4)C3C2=O)s1 (stereo not given)	5.8	-2.1	1	0.9	x	-1.3
COc1cccc(N/C(SCc2cccc([N+](=O)[O-])c2)=C(/C#N)C(N)=O)c1	x	x	x	x	10.4	x
CCCCCOC(=O)c1c(N)n(CCOC)c2nc3ccccc3nc12	27.6	47.7	0.5	0.7	-18.1	3.6
O=[N+]([O-])c1ccc(N/N=C/c2c[nH]c3ccccc23)cc1	13.6	58.1*	0.4	0.9	38.9	15.4
CCOc1nc(C#N)nc(N2CCCCC2)n1	-10.2	-13.1	1.1	1.1	-16.1	x
CCOC(=O)Cn1nnc(-c2ccc(OCC(C)C)cc2)n1	21.5	32.1	0.7	0.8	-1.6	1.1
CCN(CC)C(=O)c1cccc(-c2ccc(OC)cc2)c1	68.9*	44.6	0.6	0.3	-0.7	5.2
COc1ccc(S(=O)(=O)Nc2c(C)ccc3nsnc23)cc1OC	69.4*	2.7	1	0.3	x	x
CC1(C)Cc2nc3oc4c(=S)nc[nH]c4c3cc2CO1	16.2	22.0	0.8	0.8	x	x
O=C(O)C1C(c2ccccc2)C(C(=O)Oc2ccc(O)cc2)C1c1ccccc1 (stereo not given)	10.7	80.2*	0.2	0.9	x	19.4
CCOC(=O)c1c(C)c(C(=O)Nc2ccc3c(c2)OCCO3)c(C)n1CC	30.6	1.7	1	0.7	x	-10.9
CSc1nnc2c3ccccc3n(Cc3ccccc3)c2n1	9.5	19.5	0.8	0.9	6.7	-1.3

Source: PubChem (several laboratories)
